Results reported in PubChem BioAssay AID1159580 (chemical genetic matrix, 2015).
Where “and” joins values, the source holds several entries; their conditions need not be identical. Identical values can stand only once. About 2,000 (36%) of roughly 5,500 compounds were called active. About 18% were inconclusive and are not listed. No stated cut-off is given here; in the data, active means normalized growth mostly below about 0.91 (no sharp cut-off); inconclusive means no clear call, values can overlap the other calls; inactive means mostly above about 0.92. Some of the results follow.

Assay: chemical genetic growth profiling, strain panel (AID 1159580);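 further: tested at 20 µM; growth read once vehicle control cultures reached saturation at 30 °C; 1 = growth at the plate median or of vehicle wells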
Conditions: S. cerevisiae deletion strains, growth OD
[1] = locus YAL013W, strain DEP1, stronger effect = lower value
[2] = locus YBR229C, strain ROT2, stronger effect = lower value
[3] = locus YDL101C, strain DUN1, stronger effect = lower value
[4] = locus YDR150W, strain NUM1, stronger effect = lower value
[5] = locus YEL061C, strain CIN8, stronger effect = lower value
[6] = locus YHR030C, strain SLT2, stronger effect = lower value
[7] = locus YJL187C, strain SWE1, stronger effect = lower value
[8] = locus YJR043C, strain POL32, stronger effect = lower value
[9] = locus YJR075W, strain HOC1, stronger effect = lower value
[10] = locus YLR039C, strain RIC1, stronger effect = lower value
[11] = locus YLR262C, strain YPT6, stronger effect = lower value
[12] = locus YMR263W, strain SAP30, stronger effect = lower value

Measured: normalized growth

Cc1ccc2c(c1)N(CCO)C(C)(C)CC2C (centres undefined)
inactive: [1] 1 | [2] 0.997 | [3] 0.97 | [4] 0.909 | [5] 1.03 | locus YGR078C, strain PAC10, stronger effect = lower value 0.986 | [6] 0.982 | locus YHR087W, strain rtc3, stronger effect = lower value 0.961 | [7] 1 | [8] 0.98 | [9] 0.975 | [10] 0.969 | locus YLR058C, strain SHM2 (second series), stronger effect = lower value 0.988 | locus YLR085C, strain ARP6, stronger effect = lower value 1.03 | [11] 0.955 | locus YML094W, strain GIM5, stronger effect = lower value 0.993 | locus YMR219W, strain ESC1, stronger effect = lower value 0.987 | [12] 0.997 | locus YNL153C, strain GIM3, stronger effect = lower value 1 | locus YNL298W, strain CLA4 (second series), stronger effect = lower value 1.04 | locus YNL322C, strain KRE1, stronger effect = lower value 1 | locus YNR030W, strain Alg12, stronger effect = lower value 0.986 | locus YOL006C, strain TOP1, stronger effect = lower value 1.02 | locus YPL055C, strain LGE1, stronger effect = lower value 0.962 | locus YPL241C, strain CIN2, stronger effect = lower value 0.998 | locus YPR135W, strain CTF4, stronger effect = lower value 0.953

COc1cc(OC)c(OC)cc1C=O
inactive: [1] 0.991 | locus YAL021C, strain ccr4, stronger effect = lower value 1.01 | locus YAL026C, strain drs2, stronger effect = lower value 1 | locus YAL030W, strain snc1, stronger effect = lower value 0.998 | locus YBL061C, strain skt5, stronger effect = lower value 0.991 | locus YBR009C, strain hhf1, stronger effect = lower value 0.993 | locus YBR021W, strain FUR4, stronger effect = lower value 1.03 | locus YBR023C, strain chs3, stronger effect = lower value 0.991 | locus YBR171W, strain sec66, stronger effect = lower value 0.991 | [2] 1.01 | locus YBR231C, strain swc5, stronger effect = lower value 0.998 | locus YBR279W, strain paf1, stronger effect = lower value 0.997 | locus YCL011C, strain gbp2, stronger effect = lower value 1 | locus YCL016C, strain dcc1, stronger effect = lower value 0.995 | locus YCL029C, strain bik1, stronger effect = lower value 0.972 | locus YCL061C, strain MRC1, stronger effect = lower value 0.996 | locus YCL069W, strain vba3, stronger effect = lower value 0.999 | locus YCR088W, strain abp1, stronger effect = lower value 0.999 | locus YDL005C, strain med2, stronger effect = lower value 0.985 | locus YDL035C, strain GPR1, stronger effect = lower value 1.01 | locus YDL040C, strain nat1, stronger effect = lower value 0.998 | locus YDL074C, strain BRE1, stronger effect = lower value 1 | [3] 1.02 | locus YDL185W, strain tfp1, stronger effect = lower value 0.94 | locus YDL192W, strain arf1, stronger effect = lower value 0.997 | locus YDR001C, strain nth1, stronger effect = lower value 0.999 | locus YDR069C, strain doa4, stronger effect = lower value 0.991 | locus YDR101C, strain arx1, stronger effect = lower value 0.989 | locus YDR137W, strain rgp1, stronger effect = lower value 0.973 | [4] 0.991 | locus YDR159W, strain sac3, stronger effect = lower value 1 | locus YDR162C, strain NBP2, stronger effect = lower value 1.06 | locus YDR195W, strain ref2 1.01 | locus YDR297W, strain sur2, stronger effect = lower value 0.989 | locus YDR318W, strain mcm21, stronger effect = lower value 0.994 | locus YDR334W, strain swr1, stronger effect = lower value 0.987 | locus YDR335W, strain msn5, stronger effect = lower value 1 | locus YDR388W, stronger effect = lower value 0.988 | locus YDR392W, strain spt3, stronger effect = lower value 0.999 | locus YDR502C, strain sam2, stronger effect = lower value 0.995 | locus YEL003W, strain gim4, stronger effect = lower value 0.999 | locus YEL037C, strain rad23, stronger effect = lower value 1 | locus YEL061C, strain CIN8 (second series), stronger effect = lower value 1 | [5] 1.01 | locus YER015W, strain faa2, stronger effect = lower value 0.997 | locus YER016W, strain bim1, stronger effect = lower value 0.994 | locus YER110C, stronger effect = lower value 0.968 | locus YER111C, strain swi4, stronger effect = lower value 1 | locus YER155C, strain BEM2 (second series), stronger effect = lower value 1 | locus YER155C, strain BEM2, stronger effect = lower value 0.991 | locus YER167W, strain BCK2, stronger effect = lower value 1.02 | locus YFR010W, strain ubp6, stronger effect = lower value 0.999 | locus YGL078C, strain dbp3, stronger effect = lower value 0.986 | locus YGL086W, strain mad1, stronger effect = lower value 0.984 | locus YGL167C, strain pmr1, stronger effect = lower value 1 | locus YGL173C, strain kem1, stronger effect = lower value 0.997 | locus YGL227W, strain vid30, stronger effect = lower value 0.992 | locus YGL240W, strain doc1, stronger effect = lower value 1.02 | locus YGL248W, strain PDE1, stronger effect = lower value 1.06 | locus YGL253W, strain hxk2, stronger effect = lower value 0.992 | locus YGR135W, strain pre9, stronger effect = lower value 1.03 | locus YGR252W, strain gcn5, stronger effect = lower value 1.08 | locus YHR013C, strain ard1, stronger effect = lower value 1.02 | locus YHR027C, strain rpn1, stronger effect = lower value 0.994 | [6] 0.994 and 0.979 | locus YHR079C, strain IRE1 (second series), stronger effect = lower value 0.987 | locus YHR079C, strain IRE1, stronger effect = lower value 0.996 | locus YHR094C, strain hxt1, stronger effect = lower value 1 | locus YHR129C, strain ARP1, stronger effect = lower value 1.02 | locus YHR142W, strain chs7, stronger effect = lower value 0.998 | locus YHR200W, strain rpn10, stronger effect = lower value 0.978 | locus YIL066C, strain RNR3, stronger effect = lower value 1.04 | locus YIL073C, strain SPO22, stronger effect = lower value 0.955 | locus YIL125W, strain kgd1, stronger effect = lower value 0.998 | locus YIR030C, strain dcg1, stronger effect = lower value 0.99 | locus YJL092W, strain hpr5, stronger effect = lower value 0.995 | locus YJL095W, strain BCK1 (second series), stronger effect = lower value 0.99 | locus YJL095W, strain BCK1, stronger effect = lower value 1.09 and 0.989 | locus YJL115W, strain asf1, stronger effect = lower value 1 | locus YJL129C, strain trk1, stronger effect = lower value 1 | locus YJL134W, strain LCB3, stronger effect = lower value 0.987 | locus YJL154C, strain vps35, stronger effect = lower value 0.995 | locus YJL164C, strain tpk1, stronger effect = lower value 1 | locus YJL166W, strain qcr8, stronger effect = lower value 1.01 | locus YJL168C, strain set2, stronger effect = lower value 0.991 | locus YJL187C, strain SWE1 (second series), stronger effect = lower value 1.04 | [7] 0.991 | [8] 0.986 | locus YJR066W, strain TOR1, stronger effect = lower value 0.916 | [9] 1.01 | locus YKL009W, strain mrt4, stronger effect = lower value 0.972 | locus YKL068W, stronger effect = lower value 0.985 | locus YKL085W, strain MDH1 (second series), stronger effect = lower value 0.988 | locus YKL085W, strain MDH1, stronger effect = lower value 0.988 | locus YKL160W, strain elf1, stronger effect = lower value 1 | locus YKR001C, strain vps1, stronger effect = lower value 1.02 | locus YKR026C, strain gcn3, stronger effect = lower value 0.994 | locus YKR091W, strain srl3, stronger effect = lower value 0.997 | locus YLL001W, strain dnm1, stronger effect = lower value 1.01 | locus YLL026W, stronger effect = lower value 0.99 | locus YLL041C, strain sdh2, stronger effect = lower value 0.996 | locus YLR027C, strain aat2, stronger effect = lower value 1.01 | [10] 0.989 | locus YLR058C, strain SHM2, stronger effect = lower value 1.03 | locus YLR102C, strain apc9, stronger effect = lower value 0.971 | locus YLR113W, strain HOG1, stronger effect = lower value 1.01 | locus YLR221C, strain rsa3, stronger effect = lower value 0.992 | locus YLR258W, strain gsy2, stronger effect = lower value 1 | locus YLR262C, strain YPT6 (second series), stronger effect = lower value 0.985 | [11] 1.02 | locus YLR268W, strain sec22, stronger effect = lower value 0.97 | locus YLR320W, strain mms22, stronger effect = lower value 0.995 | locus YLR330W, strain CHS5, stronger effect = lower value 1.01 | locus YLR342W, strain FKS1 (second series), stronger effect = lower value 1.05 | locus YLR342W, strain FKS1, stronger effect = lower value 0.997 | locus YLR357W, strain rsc2, stronger effect = lower value 0.957 | locus YLR370C, strain arc18, stronger effect = lower value 0.997 | locus YLR371W, strain rom2, stronger effect = lower value 0.993 | locus YLR384C, strain iki3, stronger effect = lower value 1.01 | locus YLR418C, strain cdc73, stronger effect = lower value 1.02 | locus YML016C, strain PPZ1, stronger effect = lower value 1.01 | locus YML032C, strain rad52, stronger effect = lower value 1.04 | locus YML120C, strain ndi1, stronger effect = lower value 0.999 | locus YML124C, strain tub3, stronger effect = lower value 0.984 | locus YMR058W, strain fet3, stronger effect = lower value 1 | locus YMR078C, strain ctf18, stronger effect = lower value 0.982 | locus YMR125W, strain sto1, stronger effect = lower value 0.991 | locus YMR129W, stronger effect = lower value 0.989 | locus YMR205C, strain PFK2, stronger effect = lower value 1 | locus YMR223W, strain ubp8, stronger effect = lower value 1 | locus YMR231W, strain pep5, stronger effect = lower value 0.989 | [12] 1.01 | locus YMR307W, strain GAS1, stronger effect = lower value 1.09 | locus YNL067W, strain RPL9B, stronger effect = lower value 1.04 | locus YNL071W, strain lat1, stronger effect = lower value 1 | locus YNL183C, strain NPR1, stronger effect = lower value 0.946 | locus YNL209W, strain ssb2, stronger effect = lower value 0.996 | locus YNL233W, strain BNI4, stronger effect = lower value 1.06 | locus YNL248C, strain rpa49, stronger effect = lower value 1 | locus YNL250W, strain rad50, stronger effect = lower value 0.964 | locus YNL271C, strain bni1, stronger effect = lower value 0.982 | locus YNL298W, strain CLA4, stronger effect = lower value 0.987 | locus YNL307C, strain MCK1, stronger effect = lower value 0.999 | locus YNL322C, strain KRE1 (second series), stronger effect = lower value 1 | locus YNR049C, strain mso1, stronger effect = lower value 0.992 | locus YNR052C, strain pop2, stronger effect = lower value 0.995 | locus YOL012C, strain htz1 2.03 | locus YOL147C, strain pex11, stronger effect = lower value 1 | locus YOR001W, strain rrp6, stronger effect = lower value 0.998 | locus YOR061W, strain CKA2, stronger effect = lower value 1.01 | locus YOR069W, strain VPS5, stronger effect = lower value 0.989 | locus YOR070C, strain gyp1, stronger effect = lower value 0.979 | locus YOR080W, strain dia2, stronger effect = lower value 0.987 | locus YOR083W, strain WHI5, stronger effect = lower value 1 | locus YOR106W, strain vam3, stronger effect = lower value 1.01 | locus YOR136W, strain idh2, stronger effect = lower value 0.981 | locus YOR144C, strain elg1, stronger effect = lower value 1 | locus YOR184W, strain ser1, stronger effect = lower value 0.993 | locus YOR231W, strain MKK1, stronger effect = lower value 1 | locus YOR265W, strain rbl2, stronger effect = lower value 0.993 | locus YOR270C, strain vph1, stronger effect = lower value 1.01 | locus YOR290C, strain snf2, stronger effect = lower value 1 | locus YOR316C, strain cot1, stronger effect = lower value 0.99 | locus YPL051W, strain arl3, stronger effect = lower value 0.992 | locus YPL078C, strain atp4, stronger effect = lower value 1 | locus YPL106C, strain sse1, stronger effect = lower value 0.958 | locus YPL240C, strain hsp82, stronger effect = lower value 0.992 | locus YPL256C, strain CLN2, stronger effect = lower value 0.976 | locus YPR119W, strain clb2, stronger effect = lower value 0.974 | locus YPR141C, strain kar3, stronger effect = lower value 0.975 | locus YPR163C, strain tif3, stronger effect = lower value 0.981 | locus YPR167C, strain met16, stronger effect = lower value 0.971 | strain wtn01, stronger effect = lower value 0.978
